Assay outcomes (PubChem)
In the library only some 3.4% were active in any assay of this set; here they are far more common.
FAK inh: inhibitors of human focal adhesion kinase | hit rate 0.84% among 97,000 | Q05397 | biochemical FAK kinase activity assay | AID 727 | inhibition, %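 (tested at 7 µM)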; in the data active means inhibition above about 19%
ERa SRC1 inh: blocks coactivator binding to human estrogen receptor alpha; TR-FRET ER-alpha LBD / SRC-1 peptide, estradiol-bound; inhibition, % at 25.6 µM; hit rate 1.7% among 86,000; AID 629; in the data active means inhibition above about 50%
ERa SRC1 pot: ER-alpha (human) coactivator binding potentiation. P03372. TR-FRET ERalpha-LBD/SRC-Cy5 coactivator binding, 2 h; 100 = basal binding, no effect. coactivator binding (% of control), % at 25.6 µM. hit rate 1.3% among 86,000; in the data active means activity above about 200%;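 further: binding measured in presence of low estradiol as agonist stimulus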
PTPN22 inh 2: LYP (human) phosphatase inhibition. Q9Y2R2. recombinant LYP catalytic domain, DiFMUP fluorescence. inhibition, % at 2 µM. hit rate 0.21% among 96,000;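 active means inhibition at 2 µM at or above a set limit, the screen mean plus 3 SD, cut at about 24% in these data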
Target sequence (Q9Y2R2 whole entry, looked up, the tested form may be a part): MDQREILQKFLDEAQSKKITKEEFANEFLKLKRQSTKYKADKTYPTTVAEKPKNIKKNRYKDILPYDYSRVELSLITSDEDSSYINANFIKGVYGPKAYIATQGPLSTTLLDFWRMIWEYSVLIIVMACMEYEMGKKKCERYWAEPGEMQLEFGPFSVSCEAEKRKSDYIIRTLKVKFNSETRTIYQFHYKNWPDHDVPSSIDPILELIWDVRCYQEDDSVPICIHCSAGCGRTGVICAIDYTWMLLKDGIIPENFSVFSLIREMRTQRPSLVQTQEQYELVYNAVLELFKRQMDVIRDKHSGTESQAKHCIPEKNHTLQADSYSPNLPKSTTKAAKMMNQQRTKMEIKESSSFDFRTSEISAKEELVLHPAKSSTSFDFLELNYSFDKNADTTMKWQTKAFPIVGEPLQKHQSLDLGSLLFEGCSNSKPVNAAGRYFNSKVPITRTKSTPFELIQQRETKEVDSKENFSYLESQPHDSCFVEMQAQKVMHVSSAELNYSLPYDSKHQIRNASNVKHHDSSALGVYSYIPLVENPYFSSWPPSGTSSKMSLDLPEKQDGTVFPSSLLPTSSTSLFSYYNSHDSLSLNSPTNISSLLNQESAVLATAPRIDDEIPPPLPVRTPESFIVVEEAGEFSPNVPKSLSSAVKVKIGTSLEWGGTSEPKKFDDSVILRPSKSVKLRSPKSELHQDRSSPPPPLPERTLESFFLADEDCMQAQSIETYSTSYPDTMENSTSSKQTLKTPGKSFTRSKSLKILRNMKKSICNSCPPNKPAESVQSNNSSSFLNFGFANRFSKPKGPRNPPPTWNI
ERb SRC1 inh: blocks coactivator binding to human estrogen receptor beta; TR-FRET ER-beta LBD / SRC1-Cy5 peptide binding; receptor agonist-loaded with 1 µM estradiol; inhibition, % at 25.6 µM; hit rate 1.3% among 86,000; AID 633;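 active means compounds whose percent inhibition of the receptor-coactivator binding signal exceeds about 50% in the single-dose screen, limit read from the data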
LYP act: LYP (human) phosphatase activation; Q9Y2R2; hit rate 0.11% among 96,000; activation, % at 2 µM; recombinant LYP, DiFMUP fluorescence; 0 = plate median, 100 = signal doubled;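 active means activation at 2 µM above a set limit, the mean plus 5 SD, cut at about 37% in these data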
Each line names hits and unclear results; the compound was inactive in the other large screens; [ ] = remark or other dose.

Nc1c(S(=O)(=O)c2ccccc2)c2nc3ccccc3nc2n1/N=C/c1ccco1	none
COC(=O)c1sccc1NC(=O)c1cc(OC)cc(OC)c1	ERa SRC1 pot 440.4[fluorescence artefact?]
CC(C)Sc1nc(SCC(=O)NCc2ccco2)c2c3c(sc2n1)COC(C)(C)C3	none (no result: FAK inh, PTPN22 inh 2, LYP act)
Cc1ccc(-c2nc3ncccc3o2)cc1NC(=O)COc1ccccc1	none
COCCn1c(C)cc(C(=O)CSc2nncn2-c2ccccc2)c1C	none
O=C(NCC1CCCC(CNC(=O)N2CCc3ccccc32)C1)N1CCc2ccccc21 (configuration not stated)	none (no result: ERa SRC1 inh, ERa SRC1 pot, ERb SRC1 inh)
COc1ccc(-c2nc3c(c(=O)[nH]c(=O)n3Cc3ccccc3)n2C)cc1	ERa SRC1 pot 270[fluorescence artefact?]
c1csc(-c2nn3c(C4COc5ccccc5O4)nnc3s2)c1 (configuration not stated)	none
CCOc1cccc(C(=O)Nc2cccc(-c3nnc(-c4ccc(C)cc4)o3)c2)c1	ERa SRC1 inh 68.2[fluorescence artefact?], ERb SRC1 inh 59.8[fluorescence artefact?]
CCN(c1ccccc1)S(=O)(=O)c1ccc2[nH]cc(C(=O)NCCOC)c(=O)c2c1	ERa SRC1 inh 50
O=C(Nc1nnc(-c2ccc3c(c2)CCCC3)o1)c1ccccc1	none
CCOC(=O)CN(C(=O)CSc1nnc(CNc2ccc(F)cc2)n1CC)c1ccc(F)cc1	ERa SRC1 pot 223
CCS(=O)(=O)N1Cc2ccccc2CC1C(=O)N1CCN(c2ccccc2)CC1 (configuration not stated)	ERa SRC1 pot 222.6[fluorescence artefact?]
NC(=O)C1=NOC(CNc2ncc(C(F)(F)F)cc2Cl)C1 (configuration not stated)	none
O=C(Nc1ccc(-c2nc3cccnc3s2)cc1)c1ccco1	ERa SRC1 inh 55.8[fluorescence artefact?] (no result: FAK inh, PTPN22 inh 2, LYP act)
CCC(CC)C(=O)Nc1cc(C)c2c(=O)oc3ccccc3c2n1	none (no result: FAK inh)
Cc1cc(C(=O)CSc2nnc(-c3ccco3)o2)c(C)n1Cc1ccco1	ERa SRC1 inh 53.8[fluorescence artefact?]
c1ccc(-c2nnc3ccc(N4CCCC4)nn23)cc1	none
CCCSc1nc(SCC(=O)NCc2ccccc2)c2c3c(sc2n1)COC(C)(C)C3	ERa SRC1 pot 294[fluorescence artefact?]
O=C(CCCCCn1c(=S)[nH]c2ccc(Br)cc2c1=O)NCC1CCCO1 (configuration not stated)	ERa SRC1 inh 52[fluorescence artefact?]
Cc1ccc(NS(=O)(=O)c2cccc(C(=O)OCC(=O)NCc3ccco3)c2)cc1	ERa SRC1 inh 53 (no result: FAK inh, PTPN22 inh 2, LYP act)
CC(C)C(=O)Nc1cccc(C(=O)Nc2nccs2)c1	none
O=C(Cn1cnc2cc(Cl)ccc2c1=O)Nc1ccc2c(c1)OCO2	none (no result: ERa SRC1 inh, ERa SRC1 pot, ERb SRC1 inh)
CCOC(=O)Cc1csc(NC(=S)NC(=O)c2ccc(Cl)cc2)n1	PTPN22 inh 2 25.5 (no result: ERa SRC1 inh, ERa SRC1 pot, ERb SRC1 inh)
CCCN(CCC)C1=N/C(=C\c2ccco2)C(=O)N1c1ccccc1	none (no result: ERa SRC1 inh, ERa SRC1 pot, ERb SRC1 inh)
NC(=O)C1CCN(C(c2ccccc2Cl)c2nnnn2CC2CCCO2)CC1 (configuration not stated)	PTPN22 inh 2 29
C=C(C)CSc1nc(N)c(C#N)c(-c2ccc(C)cc2)c1C#N	none
CCOC(=O)N1CCC(NC(=O)C(NC(=O)C2CCC(C)CC2)C(C)CC)CC1 (configuration not stated)	none
COc1cc2c(C#N)c(N3CCOCC3)nc(N)c2c(N)n1	ERb SRC1 inh 75[fluorescence artefact?]
C/C(=N\NC(=O)c1cccc(S(=O)(=O)Nc2ccccc2Cl)c1)c1ccc(-n2ccnc2)cc1	none (no result: ERa SRC1 inh, ERa SRC1 pot, ERb SRC1 inh)
Cc1nn(-c2ccc(F)cc2)c(Cl)c1/C=C(\CC(=O)O)c1nc2ccccc2s1	none
O=C(Cc1cccc2ccccc12)N/N=C/c1ccc(OC(=O)/C=C/c2ccco2)cc1	ERa SRC1 inh 65[fluorescence artefact?]
O=P(O)(O)c1ccccc1OCCOCCOc1ccccc1P(=O)(O)O	none (no result: FAK inh, PTPN22 inh 2, LYP act)
O=C(COC(=O)c1ccccc1NC(=O)c1ccco1)NCCC1=CCCCC1	ERb SRC1 inh 98[fluorescence artefact?] (no result: FAK inh, PTPN22 inh 2, LYP act)
Cc1nc(Oc2cccc(Cl)c2)c2oc3ccccc3c2n1	ERb SRC1 inh 74.4[fluorescence artefact?]
CCCCSc1cnn(-c2ccccc2)c(=O)c1SCCCC	ERa SRC1 pot 202.0
Cc1ccc(NC(=O)COC(=O)C2CC2C)c(S(=O)(=O)N2CCCCC2)c1 (configuration not stated)	none
CCC(CC)c1nnc(NC(=O)CCCN2C(=O)c3ccccc3C2=O)s1	none
CC(=O)c1cccc(NC(=O)C2CCN(S(C)(=O)=O)CC2)c1	none
CCCCOC(=O)Cn1c(=N)n(CCN2CCOCC2)c2ccccc21	none
Cc1nnc(N2C(=O)c3oc4ccccc4c(=O)c3C2c2ccco2)s1 (configuration not stated)	ERb SRC1 inh 62.4[fluorescence artefact?] (no result: FAK inh, PTPN22 inh 2, LYP act)
COCCCn1c(Cc2csc(Nc3cccc(Cl)c3)n2)nnc1SCC(=O)OC	ERb SRC1 inh 61[fluorescence artefact?]
O=S1(=O)N=C(N2CCOCC2)c2ccccc21	none
COc1cccc(-n2nnnc2SCC(=O)N2CCCc3ccccc32)c1	none
CCOc1ccc(-n2c(SCC(=O)Nc3nccs3)nc3c(c2=O)SCC3)cc1	ERa SRC1 inh 77[fluorescence artefact?] (no result: FAK inh, PTPN22 inh 2, LYP act)
CCOC(=O)CC(=O)Nc1ccc(C)cc1	none
O=C(Nc1cccc(-c2cnc3ccccc3n2)c1)c1cccc(NC(=O)c2ccco2)c1	ERa SRC1 inh 59.2, ERa SRC1 pot 243.8[fluorescence artefact?]
CC(=O)Nc1sc(NC(=O)c2ccccc2)nc1-c1cccs1	none (no result: FAK inh, PTPN22 inh 2, LYP act)
CC(C)OP(=O)(OC(C)C)C1(O)C(=O)Nc2ccccc21 (configuration not stated)	none (no result: ERa SRC1 inh, ERa SRC1 pot, ERb SRC1 inh)
CC1(C)CC2CC(C)(CN2S(=O)(=O)c2cccc(N)c2)C1 (configuration not stated)	ERa SRC1 pot 237.2[fluorescence artefact?]
CCOC(=O)n1c(=O)n(Cc2ccc(Cl)c(Cl)c2)c2ccccc21	none (no result: ERa SRC1 inh, ERa SRC1 pot, ERb SRC1 inh)
CCc1ccc(OCC(=O)Nc2cc(S(=O)(=O)CC)ccc2O)cc1	none (no result: ERa SRC1 inh, ERa SRC1 pot, ERb SRC1 inh)
Cc1ccc2nsnc2c1S(=O)(=O)NCCc1c(C)[nH]c2ccc(F)cc12	none
C[C@]12CC[C@@H]3c4ccc(O)cc4CC[C@H]3[C@@H]1CC[C@@H]2OC(=O)CCC(=O)O	none (no result: FAK inh, PTPN22 inh 2, LYP act)
O=C(CC12CC3CC(CC(C3)C1)C2)Nc1cccc2ncccc12	none
Cc1ccc(-c2nn(-c3cc(Cl)ccc3[N+](=O)[O-])c(=O)c3ccccc23)cc1C	none (no result: ERa SRC1 inh, ERa SRC1 pot, ERb SRC1 inh)
CCOC(=O)c1cc2c(ccn2C)n1CC(=O)N1CCN(c2ccccc2OC)CC1	none
O=C1c2ccccc2C(=O)N1CCCOc1ccccc1	none
O=S(=O)(NCCSc1nnc(-c2ccco2)n1-c1ccccc1)c1ccccc1	none
O=C(CCN1C(=O)c2ccccc2C1=O)Oc1ccc2ccccc2c1	PTPN22 inh 2 75
COCCn1nnnc1CN1CCC(O)(c2cccc(C(F)(F)F)c2)CC1	none (no result: FAK inh, PTPN22 inh 2, LYP act)
COc1ccccc1CN1C(=O)c2ccncc2C1=O	ERb SRC1 inh 71[fluorescence artefact?]
COc1cc(C(=O)Nc2ccc(-c3nc4cc(C)ccc4o3)c(O)c2)cc(OC)c1OC	ERa SRC1 pot 246
Cc1nc2cc(CC(=O)O)ccc2o1	none (no result: ERa SRC1 inh, ERa SRC1 pot, ERb SRC1 inh)
CSc1nc2ccc3nc(NC(=O)c4ccccc4)sc3c2s1	ERa SRC1 inh 55[fluorescence artefact?], ERa SRC1 pot 223[fluorescence artefact?]
COc1ccc(-c2ccc(-c3nnc(-c4ccncc4)o3)cc2)cc1	ERa SRC1 inh 56[fluorescence artefact?] (no result: FAK inh, PTPN22 inh 2, LYP act)
S=c1[nH]nc(-c2cccnc2)o1	none
COC(=O)Nc1ccc(=O)n(Cc2c(Cl)cccc2Cl)c1	none (no result: ERa SRC1 inh, ERa SRC1 pot, ERb SRC1 inh)
O=C1CC(/C=C/c2ccco2)=Nc2ccccc2N1	ERa SRC1 inh 58
